# Out of some 310,000 compounds screened, about 14,000 (4.5%) showed an effect of 50% or more. Effects have a minus sign here. The list comes from a sample in which strong results are over-represented; it also holds similar structures and randomly drawn compounds.
# Target: human ether-à-go-go-related gene (hERG) potassium channel (human, UniProt Q12809)
# Assay: primary screen, population patch clamp on CHO cells stably expressing hERG; higher = less effect of the substance
# 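Note: peak tail current of the secondary pulse compared with the same well before compound.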
# Chain of human ether-à-go-go-related gene (hERG) potassium channel (Q12809 whole entry, looked up): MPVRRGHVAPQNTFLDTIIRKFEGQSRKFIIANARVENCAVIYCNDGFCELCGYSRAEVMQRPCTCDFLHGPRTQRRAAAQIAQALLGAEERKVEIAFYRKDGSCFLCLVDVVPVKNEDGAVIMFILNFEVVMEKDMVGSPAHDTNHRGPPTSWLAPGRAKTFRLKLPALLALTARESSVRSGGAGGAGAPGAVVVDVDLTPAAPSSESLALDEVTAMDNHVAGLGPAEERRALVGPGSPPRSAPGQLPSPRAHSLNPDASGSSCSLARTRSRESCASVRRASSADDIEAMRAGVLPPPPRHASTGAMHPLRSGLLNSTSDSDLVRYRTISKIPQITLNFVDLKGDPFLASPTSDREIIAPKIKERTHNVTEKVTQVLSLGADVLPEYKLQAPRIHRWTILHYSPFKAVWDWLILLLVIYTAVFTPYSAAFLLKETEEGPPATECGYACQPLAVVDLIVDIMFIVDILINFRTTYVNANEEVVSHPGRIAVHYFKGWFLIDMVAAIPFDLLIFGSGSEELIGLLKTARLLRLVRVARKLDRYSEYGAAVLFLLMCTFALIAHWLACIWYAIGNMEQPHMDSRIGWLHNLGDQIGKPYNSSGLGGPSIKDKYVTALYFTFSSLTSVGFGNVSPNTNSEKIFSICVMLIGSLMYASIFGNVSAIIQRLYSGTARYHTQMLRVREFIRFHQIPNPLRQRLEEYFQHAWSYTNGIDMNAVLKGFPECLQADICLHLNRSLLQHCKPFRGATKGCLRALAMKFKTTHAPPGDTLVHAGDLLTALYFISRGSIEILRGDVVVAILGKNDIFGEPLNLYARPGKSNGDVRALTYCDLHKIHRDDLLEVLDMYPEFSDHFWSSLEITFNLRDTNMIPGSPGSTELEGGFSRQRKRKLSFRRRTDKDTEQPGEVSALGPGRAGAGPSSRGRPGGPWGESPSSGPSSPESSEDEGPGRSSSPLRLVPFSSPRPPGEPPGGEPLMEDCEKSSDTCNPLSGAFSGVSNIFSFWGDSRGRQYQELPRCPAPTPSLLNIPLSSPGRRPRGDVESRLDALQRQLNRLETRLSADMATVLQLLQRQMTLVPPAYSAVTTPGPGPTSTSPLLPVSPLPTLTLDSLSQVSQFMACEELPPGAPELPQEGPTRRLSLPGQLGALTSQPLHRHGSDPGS
row,SMILES,"hERG current change (%, negative = inhibition) at 10uM"
1,CC(C)C1N=C(c2ccc3c(c2)OCO3)CC(c2ccccc2O)N1 (stereo not shown),-20.5%
2,COc1ccc(C2C3=C(CC(C)(C)CC3=O)Oc3ncn(Cc4ccco4)c(=N)c32)cc1 (stereo not shown),-68.3%
3,COc1ccc(NC(=O)CCN2C(=O)c3cccc([N+](=O)[O-])c3C2=O)cc1,-5.08%
4,Cc1c(C(=O)N2CCC(n3nccc3NC(=O)C3CC3)CC2)[nH]c2ccc(Cl)cc12,-59.4%
5,O=C(c1ccccc1)c1ccc2c(c1)OCCCO2,-5.56%
6,COCn1ccnc1C(O)(c1ccc(OC)cc1)c1ccc(OC)cc1,9.69%
7,Cc1cccc(CSc2nc3c(cc2C#N)CN(C)CC3)c1,-71.2%
8,CCOc1ccc(CN(C)C(=O)CCl)cc1,-1.2%
9,O=C(CNC(=O)c1ccc(Br)o1)NCc1ccccc1Cl,1.15%
10,NNC(=O)CSc1nc(-c2ccccc2)cn1-c1ccccc1,-0.037%
11,CC1CCCCC1NC(=O)c1ccc2c(c1)OCCO2 (stereo not shown),3.51%
12,O=C(NCCO)c1cc2ccccc2c(=O)s1,6.96%
13,CCOC(=O)c1ccc(N=Nc2c(C)c(C#N)c(O)[nH]c2=O)cc1,1.91%
14,O=C(N/N=C/c1ccc(O)c(O)c1)NC12CC3CC(CC(C3)C1)C2,-11.8%
15,O=C(CNC(=S)N(Cc1ccccc1F)C1CCCCC1)NCCN1CCOCC1,43.3%
16,COc1ccc(C(=O)C2CCCN(C(=O)c3cccnc3OC)C2)cc1F (stereo not shown),-4.56%
17,O=C(N/N=C/c1ccco1)c1cc(-c2ccccc2)nc2ccccc12,2.45%
18,Cc1c(C(=O)N2CCN(c3ccc([N+](=O)[O-])cc3)CC2)oc2ccccc12,-72.8%
19,COc1ccc(C2CC(c3cccs3)=NN2C(=O)CSc2nc(=O)n3ccccc3n2)cc1 (stereo not shown),-57.5%
20,COc1cccc(CN(CC(=O)NCC2CCCO2)C(=O)CNS(=O)(=O)c2ccccc2)c1 (stereo not shown),7.52%

row,SMILES,"hERG current change (%, negative = inhibition) at 10uM"
1,O=c1c2oc3ccccc3c2ncn1Cc1ccc(Cl)cc1,11.7%
2,Cc1cccc(OCC(=O)Nc2cccc(C(=O)NCC(C)C)c2)c1,-17.4%
3,CCOC(=O)c1[nH]ncc1CN1CCCC(C(=O)c2ccc(OC)cc2C)C1 (stereo not shown),-49.4%
4,O=C(c1cc(COc2ccc(F)cc2Cl)on1)N1CCN(C2CCCCC2)C(=O)C1,-67.9%
5,COc1cccc(/C=C(/C#N)c2ccc(F)cc2)c1OCc1cccc(C(=O)O)c1,11.4%
6,S=C(NC1CCCCC1)NC1CC2CCC(C1)N2Cc1ccccc1 (stereo not shown),-33.4%
7,CCNCc1ccc(OCc2ccccc2F)c(OC)c1.Cl,-11%
8,COC(=O)CSC1=C(C#N)C(c2ccc(Cl)cc2)C(C(=O)OC)C(=O)N1 (stereo not shown),0.571%
9,O=C(c1ccc2c3c(cccc13)CC2)C1CCCN(C(=O)c2ccc(=O)[nH]c2)C1 (stereo not shown),4.99%
10,CC(C)(C)c1ccccc1NC(=O)CN1C(=O)NC2(CCCC2)C1=O,1.01%
11,CCN(CC)CCC(C)OC(c1ccccc1)c1ccccc1.O=C(O)CC(O)(CC(=O)O)C(=O)O (stereo not shown),-52.2%
12,Cc1ccc(C(=O)N/C(=C/c2cccnc2)C(=O)O)cc1,8.41%
13,CCOC(=O)c1c(NC(=O)Cc2ccccc2)sc2c1CCN(C)C2.Cl,-53%
14,Cc1ccc(/C=N/N2CCN(C3c4ccccc4-c4ccccc43)CC2)s1,0.486%
15,Cc1sc2nc(-c3ccc(Br)cc3)oc(=O)c2c1C,13.3%
16,Cc1c(N=C/C=C/c2ccccc2)c(=O)n(-c2ccccc2)n1C,11.1%
17,Cl.OC1(c2ccc3ccccc3c2)CCN(Cc2ccccc2)C1 (stereo not shown),-57.1%
18,O=C(Nc1ccc(F)cc1)N1CCN(c2ccc3nnc(-c4ccc(F)cc4)n3n2)CC1,-73.5%
19,Cc1ccc2cc3cc(C(=O)NC4CC4)oc3nc2c1,8.43%
20,CS(=O)(=O)Nc1ccc(C(=O)Nc2ccccc2C(=O)NCc2ccco2)cc1,-69.2%

row,SMILES,"hERG current change (%, negative = inhibition) at 10uM"
1,Cc1cc(NC(=O)CSc2nc(C3CCCCC3)nc3ccccc23)no1,18.9%
2,O=C(CCCn1c(=S)[nH]c2cc3c(cc2c1=O)OCO3)N1CCN(c2ccccc2F)CC1,20.6%
3,O=S(CC1CC1(Cl)Cl)CC1CC1(Cl)Cl (stereo not shown),3.18%
4,CCCc1c(-c2ccc(O)cc2)nn(-c2ccc(O)cc2)c1-c1ccc(O)cc1,12.6%
5,O=C(CCCOc1ccccc1)N1CCN(c2ccccn2)CC1,-8.9%
6,CCOC(=O)N1CCC(N2Cc3cccc(C(=O)Nc4ccc(OC)c(OC)c4)c3C2=O)CC1,-9.58%
7,CC(C)NC(=O)CSc1nc2[nH]ncc2c(=O)[nH]1,15.6%
8,CCC1CCCCN1CCNS(=O)(=O)c1ccc2c(c1)CCN2C(C)=O (stereo not shown),-1.09%
9,COc1cccc(OCCCCN2CC(C)OC(C)C2)c1.O=C(O)C(=O)O (stereo not shown),-4.73%
10,CCc1cccc(C)c1N(C(=O)Cn1c(CO)nc2ccccc21)C(C)COC (stereo not shown),-5.89%
11,CCCC(C)C1(CC)C(=O)NC(=O)N=C1N (stereo not shown),-76.5%
12,C[C@@H](CO)NC(=O)c1ccc2c3n(nc2c1)-c1ccc(Cl)cc1CO3,-1.96%
13,S=C(Nc1ccccc1)Nc1ccc(OCc2ccccc2)cc1,-0.702%
14,O=C1CC(C(=O)N2CCOCC2)C2(CCCCC2)O1 (stereo not shown),17.8%
15,COc1ccc(C(=O)Nc2ccc(NC(C)=O)cc2)cc1S(=O)(=O)N1CCCCC1C (stereo not shown),1.47%
16,c1ccc(-n2ncc3c(N4CCCC4)ncnc32)cc1,-8.17%
17,CCCn1nnnc1NC(=O)c1ccc(C)cc1Cl,5.02%
18,CCNC(=O)C(C)Oc1ccc(Cl)cc1Cl (stereo not shown),9.68%

# Source: paper PMC4336329 (PLoS ONE, 2015)
